Measured values: PubChem BioAssay (NCI)
Several values for one entry are separate records, joined by “and”; a condition that tells them apart may be missing. Equal values may be shown once. About 83,000 compounds went through this panel and 20% of them were active in at least one assay; those are over-represented in the sample as a whole.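 Single-dose data. Exposure time 48 hours. Values below 10 considered active.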 Values without a mark were called inactive. Activity calls are given as the source filed them.

The compounds below were run on MCF7 breast (assay: NCI-60 one-dose screen, 48 h (100 = growth as untreated, 0 = no growth, -100 = all killed)). Conditions: 10 µM unless noted.

Structure (SMILES) | growth
CCOC(=O)C1C(C=C(C)C)C1(C)C (stereo not given) | 112%
N[C@@H](CCC(=O)CCl)C(=O)O | 87.9% [20 µM]
Oc1ccc(O)c(Cl)c1 | 86% and 96.7%
CC(C)c1cccc(C(C)C)c1O | 91.1%
N#CC(C#N)=C(C#N)C#N | 98.1%
CC(C)CCC1C(=O)NC(=O)NC1=O | 88.8%
COc1ccc(N)cc1N | 94.8%
CC1OC(=O)C(C(C)C)NC(=O)C(C(C)C)OC(=O)C(C(C)C)NC(=O)C(C)OC(=O)C(C(C)C)NC(=O)C(C(C)C)OC(=O)C(C(C)C)NC(=O)C(C)OC(=O)C(C(C)C)NC(=O)C(C(C)C)OC(=O)C(C(C)C)NC1=O (stereo not given) | -31.7% (active)
C[C@H](O)CCC(=O)c1ccoc1 | 98.6%
CCCCCCCCCCCCCCCCCC1OCC(COC(=O)O[C@@H](C(=O)O[C@H]2C[C@@]3(O)[C@@H](OC(=O)c4ccccc4)[C@@H]4[C@]5(OC(C)=O)CO[C@@H]5C[C@H](O)[C@@]4(C)C(=O)[C@H](OC(C)=O)C(=C2C)C3(C)C)[C@@H](NC(=O)c2ccccc2)c2ccccc2)O1 (stereo not given in full) | 18.3%
O=c1[nH]c(=O)[nH]c(=O)[nH]1 | 97.1%
O=CC1(c2ccccc2)CCN(Cc2ccccc2)CC1 | 103%
CC(=O)c1cccc(S(=O)(=O)F)c1 | 96.8%
CC(=O)Nc1nc2c(s1)C1=CC[C@H]3[C@@H]4CC[C@H](OC(C)=O)[C@@]4(C)CC[C@@H]3[C@@]1(C)CC2 | 44.1%
CC1=CC(=O)CCC12CCOC2=O (stereo not given) | 97.4%
CCC1CCC(=O)O1 (stereo not given) | 90.5% and 105%
CN(C)C(=S)SSC(=S)N(C)C | 70.9%
ClC1OC(Cl)(Cl)C(Cl)(Cl)OC1(Cl)Cl (stereo not given) | 76.9%
COc1ccc(N)cc1OC | 102%

What follows are compounds tested on HCT-116 colon in the same assay as above. Conditions: 10 µM unless noted.

Structure (SMILES) | growth
N#CC(C#N)=Cc1cccc(F)c1 | 108%
CN(C)c1ccc(C=C2C(=O)NC(=O)NC2=O)cc1 | 53.9%
[N-]=[N+]=CC(=O)CCC(=O)C=[N+]=[N-] | 102%
CC1=C2[C@H]3OC(=O)[C@@H](C)[C@@H]3CC[C@@]2(C)C=CC1=O | 118%
O=[N+]([O-])c1ccc2scc3c4ccccc4nc-3c2c1 | -98.7% (active)
Cc1cc(NC(=O)NCCCOc2ccc(N3C(N)=NC(N)=NC3(C)C)cc2Cl)ccc1S(=O)(=O)F | 17.8%
Nc1c(Cl)c(Cl)nc(C(=O)O)c1Cl | 97.3%
Cn1cc(C(=O)C[n+]2ccccc2)c2ccccc21 | 97.5%
Nc1nc(=S)nc(N)[nH]1 | 89.1%
C[C@]12CCC(=O)C[C@@H]1CC[C@@H]1[C@@H]2CC[C@]2(C)[C@@H](OC(=O)N(CCCl)N=O)CC[C@@H]12 | 25.9%
NC1CN2CCC1CC2 (stereo not given) | 109%
O=C(O)C1C(C(=O)O)C2(Cl)C(Cl)=C(Cl)C1(Cl)C2(Cl)Cl (stereo not given) | 101% and 107%
O=C1NC(=O)C(=C/C=C/c2ccccc2)C(=O)N1 | -78.5% (active)
c1ccc(CCN2CCCCC2)nc1 | 99.9%
O=[N+]([O-])c1cc(Br)c(O)c(Br)c1 | 97.3%
Cc1cc(Br)c([N+](=O)[O-])cc1[N+](=O)[O-] | 20.5%
C[C@]12CC[C@@H](OC(=O)N(CCCl)N=O)C[C@@H]1CC[C@@H]1[C@@H]2CC[C@]2(C)C(=O)CC[C@@H]12 | 47.5%
CCOC(=O)C1C(C=C(C)C)C1(C)C (stereo not given) | 108%

Structure (SMILES) | growth
N[C@@H](CCC(=O)CCl)C(=O)O | 104% [20 µM]
Oc1ccc(O)c(Cl)c1 | 102% and 109%
CC(C)c1cccc(C(C)C)c1O | 101% and 95.8%
N#CC(C#N)=C(C#N)C#N | 102%
CC(C)CCC1C(=O)NC(=O)NC1=O | 98.1%
COc1ccc(N)cc1N | 108%
CC1OC(=O)C(C(C)C)NC(=O)C(C(C)C)OC(=O)C(C(C)C)NC(=O)C(C)OC(=O)C(C(C)C)NC(=O)C(C(C)C)OC(=O)C(C(C)C)NC(=O)C(C)OC(=O)C(C(C)C)NC(=O)C(C(C)C)OC(=O)C(C(C)C)NC1=O (stereo not given) | -69% (active)
C[C@H](O)CCC(=O)c1ccoc1 | 106%
CCCCCCCCCCCCCCCCCC1OCC(COC(=O)O[C@@H](C(=O)O[C@H]2C[C@@]3(O)[C@@H](OC(=O)c4ccccc4)[C@@H]4[C@]5(OC(C)=O)CO[C@@H]5C[C@H](O)[C@@]4(C)C(=O)[C@H](OC(C)=O)C(=C2C)C3(C)C)[C@@H](NC(=O)c2ccccc2)c2ccccc2)O1 (stereo not given in full) | 18.2%
O=c1[nH]c(=O)[nH]c(=O)[nH]1 | 97.2%
O=CC1(c2ccccc2)CCN(Cc2ccccc2)CC1 | 102%
CC(=O)c1cccc(S(=O)(=O)F)c1 | 92.1%
CC(=O)Nc1nc2c(s1)C1=CC[C@H]3[C@@H]4CC[C@H](OC(C)=O)[C@@]4(C)CC[C@@H]3[C@@]1(C)CC2 | 39.8%
CC1=CC(=O)CCC12CCOC2=O (stereo not given) | 102%
CCC1CCC(=O)O1 (stereo not given) | 106% and 107%
CN(C)C(=S)SSC(=S)N(C)C | 99%
ClC1OC(Cl)(Cl)C(Cl)(Cl)OC1(Cl)Cl (stereo not given) | 89.4%
COc1ccc(N)cc1OC | 103%
